Compound activity from PubChem BioAssay.
In the library only some 4% were active in any assay of this set; here they are far more common.
GDH-TPI counter: GDH-TPI coupling enzyme inhibitors, primary screen, artefact control for M. tuberculosis FBA inhibitor project, biochemical, absorbance, full deck | GDH-TPI coupled enzyme counterscreen, NADH absorbance | inhibition, % at 4.8 µM | 360,000 tested, 1.2% active; in the data active = inhibition above about 30%
Rv3671c inh: Rv3671c serine protease inhibitors, primary screen, biochemical, fluorescence polarization, M. tuberculosis H37Rv. P9WHR9. inhibition, % at 5.96 µM. 320,000 tested, 0.048% active. AID 2606, 2010; in the data active = inhibition above about 38%;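 note: extracellular domain of Rv3671c used as enzyme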
Mtb bLac sens: beta-lactam sensitization of Mtb H37Rv, H37Rv. 330,000 tested, 0.27% active. M. tuberculosis H37Rv growth with meropenem, percent inhibition. inhibition, % at 25 µM; call rule not given here;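 note: growth measured after seven days incubation then overnight dye step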
UGM FP inh: M. tuberculosis UGM enzyme inhibitors, primary screen, biochemical, fluorescence polarization, single point; UDP-galactopyranose mutase (Mycobacterium tuberculosis (strain ATCC 25618 / H37Rv)), …; purified UGM, fluorescence polarization probe displacement; inhibition, % at 10 µM; 320,000 tested, 0.06% active; AID 504406, 2011; in the data active = inhibition above about 10%, passing the limit was not always enough
Target sequence (P9WIQ1 whole entry, looked up): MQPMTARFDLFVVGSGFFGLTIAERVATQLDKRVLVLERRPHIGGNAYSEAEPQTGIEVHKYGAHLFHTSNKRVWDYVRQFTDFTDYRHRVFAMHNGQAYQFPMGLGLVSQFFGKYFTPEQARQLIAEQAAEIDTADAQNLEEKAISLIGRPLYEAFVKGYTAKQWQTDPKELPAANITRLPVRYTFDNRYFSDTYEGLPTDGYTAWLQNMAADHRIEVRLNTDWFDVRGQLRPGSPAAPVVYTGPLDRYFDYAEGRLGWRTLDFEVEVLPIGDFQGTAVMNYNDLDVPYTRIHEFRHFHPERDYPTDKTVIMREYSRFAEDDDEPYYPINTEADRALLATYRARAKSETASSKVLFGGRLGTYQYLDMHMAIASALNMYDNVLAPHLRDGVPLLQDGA
Mtb FBA inh: Mtb FBA enzyme inhibitors, primary screen, biochemical, fluorescence, strain H37Rv. inhibition, % at 1 µM. 360,000 tested, 2.3% active. Fructose-bisphosphate aldolase (Mycobacterium tuberculosis (strain ATCC 25618 / H37Rv)), …. purified M. tuberculosis FBA, fluorescence read-out. AID 588726, 2011; in the data active = inhibition above about 27%
RecA splice inh: Mtb RecA intein splicing inhibitors, primary screen, biochemical, fluorescence, HTS | inhibition, % (concentration not given with the values) | 290,000 tested, 0.75% active | cell-free RecA intein splicing | Protein RecA (Mycobacterium tuberculosis (strain ATCC 25618 / H37Rv)), P9WHJ3; in the data active = inhibition above about 30%
Numbers stand for hits; n = inactive; u = inconclusive; x = no result given; + = active, no number.

SMILES	GDH-TPI counter	Rv3671c inh	Mtb bLac sens	UGM FP inh	Mtb FBA inh	RecA splice inh
COC(=O)c1ccc(CC(=O)c2ccc(O)cc2O)o1	33	n	n	n	n	n
C=CCOc1c2ccc(C(=O)NC3CCCc4ccccc43)cc2nn1C (stereo unspecified)	n	n	n	n	n	n
COc1cc(OC)cc(C(=O)NCCS(=O)(=O)N2CCN(Cc3ccccc3)CC2)c1	n	n	n	n	n	n
CCOC(=O)c1c(-c2ccccc2)oc2ccc(OCC(=O)NNC(=O)CCC(=O)O)cc12	n	x	n	n	122.3	n
CC(C)CC1C(=O)N(Cc2cn(CCC3OCCO3)nn2)CCS(=O)(=O)N1Cc1ccc(-c2cccc(N(C)C)c2)cc1 (stereo unspecified)	n	x	x	x	n	x
O=C(O)c1cc(O)ccc1N=Nc1ccccc1	n	n	n	n	n	n
COc1ccccc1NC(=O)N(Cc1cc2cc(OC)c(OC)cc2[nH]c1=O)CC1CCCO1 (stereo unspecified)	34	n	n	n	n	n
Cc1oc2ccc(OC(=O)N(C)C)cc2c1C(=O)OC(C)C	n	n	n	n	n	n
O=C(c1ccc(F)cc1)C1CCN(C(=O)Nc2ccc(F)cc2F)CC1	n	n	n	n	n	n
CCN(CC)Cc1c(C(=O)N/N=C/c2ccccn2)nnn1-c1nonc1N	n	n	n	n	n	n
COc1ccc2oc(C(=O)OCC(=O)Nc3ccccc3OC)c(C)c2c1	n	n	n	n	n	n
O=C(N/N=C\C=C\c1ccc2c(c1)OCO2)C1COc2cc3ccccc3cc2O1 (stereo unspecified)	49	n	n	n	n	n
O=C(Cn1cnc2c(NC(=O)OCc3ccccc3)ncnc21)NCCN1CCOCC1	n	n	n	n	n	x
CN(C)c1ncnc2c1ncn2[C@H]1CN(Cc2cccnc2)C[C@@H](CO)O1	n	x	x	x	n	x
Cc1cccc(N(C)S(=O)(=O)c2csc(C(N)=O)c2)c1	n	n	n	n	n	n
CCc1c(C)sc(NC(=O)Cc2ccccc2C)c1C(=O)N1CCOCC1	n	n	n	n	n	n
Nc1cc(C(=O)O)c(Oc2ccc(Cl)cc2Cl)cc1C(=O)O	n	n	n	n	+	n
Cc1cccc(/C=C\c2nc3ccccc3c(=O)[nH]2)c1	31	n	n	n	n	n
CCOC(=O)COc1nc(-c2ccc(C)cc2)cc(-c2ccco2)c1C#N	n	n	n	n	n	n
COc1ccc(C(=O)COC(=O)c2cc3ccccc3oc2=O)c(OC)c1	n	n	n	n	n	x
COc1ccccc1CNC(=O)CNC(=O)[C@@H]1Cc2ccccc2CN1	n	n	n	n	n	n
CC(=O)N1CCN=C1SCc1cccc(C)c1	n	n	n	n	n	n
Cc1ccc(C=C2C(Cl)=C(Cl)C(Cl)=C2Cl)cc1	x	n	n	n	x	31
Cc1cc(=O)oc2c3c(cc(OCC(=O)NCC4CCC(C(=O)O)CC4)c12)OC(C)(C)CC3 (stereo unspecified)	n	n	n	n	+	n
O=[N+]([O-])c1cccc(COc2ncnc3cc([N+](=O)[O-])ccc23)c1	35	n	n	n	n	n
SMILES	GDH-TPI counter	Rv3671c inh	Mtb bLac sens	UGM FP inh	Mtb FBA inh	RecA splice inh
COc1cccc(-c2nc3c(c(=O)[nH]c(=O)n3Cc3ccccc3)n2CCO)c1OC(F)F	n	n	n	n	n	x
Cc1cc(-c2ccccc2)[nH]c(=O)c1S(=O)(=O)c1ccc(Cl)cc1	n	n	u	n	n	n
COc1ccc(OC)c(-c2nnc3n2N=C(c2ccc(OC)c(OC4CCCC4)c2)CS3)c1	32	n	n	n	n	x
Nc1nc(NCc2ccco2)nc(N2CCN(Cc3ccccc3)CC2)c1[N+](=O)[O-]	n	n	n	n	n	n
NC(=O)N/N=C/c1ccc(-c2ccc(S(=O)(=O)Nc3ncccn3)cc2)o1	37.0	x	x	x	n	x
CN(C)c1ccc(C=O)c(Oc2ccccc2)c1	37.8	x	x	x	n	x
CC(O)(c1cccc(F)c1)c1nc(-c2ccoc2)cs1 (stereo unspecified)	n	x	x	x	n	x
COc1cc(C2C=C(c3cccs3)Nc3ncnn32)cc(OC)c1OC (stereo unspecified)	41	x	x	x	n	x
CCCOc1ncnc2c1[nH]c1ccccc12	n	n	n	n	n	n
Cc1ccnc2nc(C(=O)Nc3nc4ccccc4s3)nn12	41.1	n	n	n	n	n
CN(/C=C/C(=O)C(F)(F)F)Cc1ccccc1	32	n	n	n	n	n
CC1CCc2nc(NC(=O)c3ccco3)sc2C1 (stereo unspecified)	n	n	n	n	n	n
Cc1ccc2[nH]c(C)c(/C=N/Nc3nc4ccccc4s3)c2c1	38	n	n	n	n	n
CCN(C(C)=O)c1cnc(C=NNC(N)=S)c2ccccc12	34.4	x	x	x	n	x
COc1ccc(-c2nc(C#N)c(N3CCCCC3)o2)cc1	n	n	n	n	+	n
Cc1cccc(C)c1NC(=O)CSc1nc(-c2ccco2)cc(C(F)(F)F)n1	33.3	n	n	n	n	n
O=C(O)c1ccccc1N=Nc1ccc(O)cc1	35.8	n	n	n	n	n
O=C(CNC(=O)c1ccc(N2CCCC2=O)cc1)Nc1ccc(F)c(F)c1F	n	n	n	n	n	x
O=C(Nc1ccccc1C(=O)NCC1CCCO1)c1ccc(Cl)cc1 (stereo unspecified)	n	n	n	n	n	n
O=c1cc(C2CCCCC2)[nH]c(=O)[nH]1	n	x	x	x	n	x
C=CCN1C(=O)NC(c2ccc(OC)cc2)(C(F)(F)F)S/C1=C(\C#N)c1nnc(N2CCOCC2)n1-c1ccccc1 (stereo unspecified)	n	n	n	n	n	43
CCN(CC)c1ccc(/C=N/NC(=O)Nc2ccccc2)cc1	32	n	n	n	n	n
CCOc1cc(/C=C(/C#N)c2ccc(F)cc2)ccc1OCc1ccc(C(=O)O)o1	34	n	n	n	n	n
Cn1cc(/C=N/NC(=O)c2ccc(C#N)cc2F)c2ccccc21	n	n	n	n	n	n
Cc1cccc(N2CCN(S(=O)(=O)c3ccc4c(c3)CCCN4C(=O)C3CCC3)CC2C)c1 (stereo unspecified)	n	n	n	n	n	n
NC(=S)N/N=C/c1c(O)ccc2ccccc12	31.8	n	n	n	n	n
CC(C)(C)c1ccccc1NC(=O)Nc1nc(C(N)c2ccccc2Cl)cs1 (stereo unspecified)	n	x	x	x	n	x
Cc1ccccc1-n1nc(C)c(N=O)c1N	n	n	n	n	113.5	n
Cn1cc(-c2ccc3c(c2)OCO3)c2ccccc21	x	x	x	x	n	x
COc1cccc(NC(=O)C2CCC(CNS(=O)(=O)c3cccc4cccnc34)CC2)c1 (stereo unspecified)	n	n	n	n	n	n
